This is part of a sample that, as a whole, favours compounds with a hit. Of some 79,000 tested, about 15% had one in any assay. A number with no mark means an inactive call. Active and inactive are the calls of the source. No stated cut-off is given here; in the data, active means growth inhibition above about 70%; inactive means the rest.
How the values were obtained:
[1] = NCI Yeast Anticancer Drug Screen. Data for the rad50 strain (AID 155);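 further: 0% = growth of vehicle-only cultures of the same strain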; settings: S. cerevisiae rad50 strain growth inhibition, hits give high values
Outline: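 Growth of the mutant yeast was measured after compound exposure and referenced to vehicle-treated cultures.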

[2] = NCI Yeast Anticancer Drug Screen. Data for the mec2-1 strain (AID 157); settings: S. cerevisiae mec2-1 strain, hits give high values
Outline: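 Test agents were screened against the mec2-1 yeast strain, with defined DNA repair or cell cycle alteration. Growth was scored as inhibition against vehicle-only controls.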

[3] = NCI Yeast Anticancer Drug Screen. Data for the sgs1 mgt1 strain (AID 161);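 further: 0% = growth of cultures given vehicle only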; settings: S. cerevisiae sgs1 mgt1 strain, hits give high values
Outline: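 Read-out: growth inhibition vs vehicle controls. Cells: mutant yeast strain deficient in DNA damage repair.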

[4] = NCI Yeast Anticancer Drug Screen. Data for the cln2 rad14 strain (AID 165);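 further: 0% = growth equal to vehicle treated cultures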; settings: S. cerevisiae cln2 rad14 strain, hits give high values
Outline: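 Growth of compound-exposed yeast (cln2 rad14 genotype) measured and expressed as inhibition relative to vehicle.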

[5] = NCI Yeast Anticancer Drug Screen. Data for the bub3 strain (AID 167); settings: S. cerevisiae bub3 mutant strain, hits give high values
Outline: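 Whole-cell yeast assay. The mutant strain was incubated with compounds, and growth inhibition was determined by comparison with vehicle-treated cells.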

[6] = NCI Yeast Anticancer Drug Screen. Data for the mlh1 rad18 strain (AID 175); settings: S. cerevisiae mlh1 rad18 strain growth inhibition, hits give high values
Outline: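 In this whole-cell yeast screen, a strain with altered DNA damage repair is challenged with compound, and its growth is measured against matched vehicle-treated controls.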

[7] = at 5.0 µM (retest, dose inferred, filed as 0.5)
[8] = at 50.0 µM (retest, dose inferred, filed as 5.0)

| SMILES | growth inhibition [1, 7] | growth inhibition [1, 8] | growth inhibition ([1]; at 50.0 µM) | growth inhibition [2, 7] | growth inhibition [2, 8] | growth inhibition ([2]; at 50.0 µM) | growth inhibition [3, 7] | growth inhibition [3, 8] | growth inhibition ([3]; at 50.0 µM) | growth inhibition [4, 7] | growth inhibition [4, 8] | growth inhibition ([4]; at 50.0 µM) | growth inhibition [5, 7] | growth inhibition [5, 8] | growth inhibition ([5]; at 50.0 µM) | growth inhibition [6, 7] | growth inhibition [6, 8] | growth inhibition ([6]; at 50.0 µM) |
| --- | --- | --- | --- | --- | --- | --- | --- | --- | --- | --- | --- | --- | --- | --- | --- | --- | --- | --- |
| O=C(O)c1ccc2c3c(ncnc13)-c1ccccc1C2=O | 22% | 96% (active) | 62% | 43% | 98% (active) | 45% | 10% | 86% (active) | 61% | 36% | 88% (active) | 34.5% | 36% | 90% (active) | 55.5% | 28% | 98% (active) | 74.6% (active) |
| CS(=O)(=O)c1snc(N)c1C#N | 11% | 73% (active) | 40.9% | 23% | 85% (active) | 47.5% | 17% | 80% (active) | 50.6% | 6% | 61% | -10.1% | 29% | 89% (active) | -9.75% | 18% | 85% (active) | 68.4% |
| COC(=O)c1[nH]cnc1/N=N/N(C)C | 98% (active) | 98% (active) | 98.8% (active) | 99% (active) | 99% (active) | 98.9% (active) | 99% (active) | 99% (active) | 99.5% (active) | 99% (active) | 98% (active) | 99% (active) | 49% | 49% | 98.8% (active) | 98% (active) | 99% (active) | 99.3% (active) |
| O=C1CSC(c2cccc([N+](=O)[O-])c2)N1c1ccc(-c2ccc(-n3c(-c4ccccc4)nc4ccccc4c3=O)cc2)cc1 (centres undefined) | -12% | 72% (active) | 25.1% | -2% | 36% | 59.5% | 2% | 78% (active) | -29.4% | 26% | 48% | 34% | -12% | 91% (active) | 87.8% (active) | 9% | 90% (active) | 83.2% (active) |
| c1ccc(N=C2c3ccsc3C(=Nc3ccccc3)c3ccsc32)cc1 | 25% | 98% (active) | 80% (active) | 22% | 98% (active) | 75.5% (active) | 21% | 93% (active) | 81.7% (active) | 5% | 53% | 84.5% (active) | 51% | 97% (active) | 81.6% (active) | 29% | 97% (active) | 85.6% (active) |
| C=C1CC(C)(COc2ccc3c(C)c(C)c(=O)oc3c2C)OC1=O (centres undefined) | 26% | 82% (active) | -23.4% | 16% | 90% (active) | -75.4% | 24% | 73% (active) | -10.7% | 30% | 64% | -23.1% | 26% | 86% (active) | -10.8% | 29% | 94% (active) | -24.7% |
| COc1ccc(C2Oc3c(cccc3OC)C=C2[N+](=O)[O-])cc1 (centres undefined) | 20% | 96% (active) | 40.5% | 23% | 98% (active) | 40.1% | 40% | 96% (active) | 37.7% | 12% | 92% (active) | -4.5% | 45% | 96% (active) | 45.2% | 33% | 98% (active) | 44% |
| O=C(O)c1ccccc1Cc1ccc2c(c1)Cc1ccccc1-2 | 2% | 76% (active) | 62.5% | -5% | 67% | 66.3% | 6% | 89% (active) | 63.5% | -19% | 88% (active) | 71.2% (active) | -6% | 68% | 50.4% | 14% | 80% (active) | 79.2% (active) |
| CCS(CC)(CC)CC1CCCC2=CCC(P(=O)(c3ccccc3)c3ccccc3)CC21 (centres undefined) | 5% | 5% | 87.2% (active) | 18% | 18% | 78.7% (active) | 11% | 11% | 87.8% (active) | 5% | 5% | 24.2% | -8% | -8% | 67.8% | -9% | -9% | 71.7% (active) |
| Cc1cc(C)c(C(=O)/C=C/C(=O)c2ccccc2)c(C)c1 | 86% (active) | 95% (active) | 62.4% | 89% (active) | 96% (active) | 78.1% (active) | 85% (active) | 96% (active) | 90.6% (active) | 51% | 95% (active) | 47.2% | 89% (active) | 96% (active) | 96% (active) | 93% (active) | 96% (active) | 92.7% (active) |
| Cc1cc(C(C)(CC(C)C)c2ccc(O)c(C)c2)ccc1O | 99% (active) | 99% (active) | 91.1% (active) | 98% (active) | 99% (active) | 93% (active) | 97% (active) | 98% (active) | 93.2% (active) | 68% | 98% (active) | 92.5% (active) | 98% (active) | 97% (active) | 91.4% (active) | 100% (active) | 100% (active) | 91.3% (active) |
| COC(=O)C12Oc3ccc(-c4ccc5c(c4O)C(O)=C4C(=O)CC(C)C(O)C4(C(=O)OC)O5)c(O)c3C(O)=C1C(=O)CC(C)C2O (centres undefined) | 57% | 97% (active) | 90.5% (active) | 61% | 96% (active) | 88.3% (active) | 37% | 98% (active) | 82.5% (active) | 6% | 96% (active) | 91.2% (active) | 53% | 97% (active) | 94.1% (active) | 57% | 97% (active) | 80.8% (active) |
| O=S(=O)(O)c1cc2ccccc2c(O)c1N=Nc1ccccc1 | 1% | 97% (active) | -33.1% | -1% | 98% (active) | -16% | 1% | 98% (active) | -3.25% | -16% | 97% (active) | 31.1% | -1% | 98% (active) | -0.1% | 2% | 98% (active) | 7.6% |
| O=C(CNC(=O)c1ccccc1)NNc1ccccc1 | 16% | 62% | 86.7% (active) | 4% | 65% | 71.2% (active) | 8% | 67% | 32.8% | 3% | 68% | 48.8% | 7% | 89% (active) | 32.5% | 30% | 93% (active) | 86.9% (active) |
| CCCCCCCCCCCC1C(C#N)C(=O)NC(=O)C1C#N (centres undefined) | 92% (active) | 92% (active) | 49.3% | 90% (active) | 92% (active) | 5.4% | 87% (active) | 92% (active) | 64.7% | 73% (active) | 82% (active) | -8.05% | 78% (active) | 86% (active) | -27.9% | 87% (active) | 90% (active) | 26% |
| O=C(c1ccccc1)c1ccccc1S(=O)(=O)Nc1ccccc1 | -5% | 79% (active) | 62.9% | -2% | 69% | 27.8% | -3% | 77% (active) | 30.2% | -8% | 86% (active) | 62.1% | 4% | 91% (active) | 64.2% | -2% | 87% (active) | 72.8% (active) |
| CCCCn1cnc2c(SCc3ccc(F)cc3)nc(N)nc21 | -1% | 48% | 46.3% | 1% | 59% | 46.6% | -3% | 16% | 39.1% | -15% | 49% | 44.8% | 0% | 45% | 90.1% (active) | 0% | 30% | 66.9% |
| CCOc1ccccc1N1C(=O)C=CC1=O | 57% | 67% | 92% (active) | 60% | 75% (active) | 93.6% (active) | 99% (active) | 100% (active) | 93.8% (active) | 99% (active) | 100% (active) | 90.5% (active) | 100% (active) | 100% (active) | 92.3% (active) | 42% | 58% | 92.5% (active) |

— PubChem BioAssay (NCI)
